These results are taken from PubChem BioAssay (NCI).

Assay [1] in a line: NCI Yeast Anticancer Drug Screen. Data for the rad50 strain (AID 155).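 Further: 0% = growth of vehicle-only cultures of the same strain.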 Particulars: S. cerevisiae rad50 strain growth inhibition; at 50.0 µM; stronger effect = higher value. Summed up: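 DNA repair mutant yeast, compound exposure, growth read-out; inhibition is taken relative to vehicle.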
A short description of assay [2]: NCI Yeast Anticancer Drug Screen. Data for the mec2-1 strain (AID 157). The settings on record: S. cerevisiae mec2-1 strain, at 50.0 µM, stronger effect = higher value. In outline: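 mec2-1 yeast strain, carrying an alteration in DNA damage repair or cell cycle control, was exposed to compounds; growth inhibition was measured relative to vehicle-treated controls.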
Assay [3] in a line: NCI Yeast Anticancer Drug Screen. Data for the sgs1 mgt1 strain (AID 161).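 Further: 0% = growth of cultures given vehicle only.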 Particulars: S. cerevisiae sgs1 mgt1 strain, at 50.0 µM, stronger effect = higher value. Summed up:
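Percent growth inhibition was derived by comparing compound-exposed mutant yeast with vehicle-exposed cultures. The strain carries alterations in DNA damage repair.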

Assay [4] can be described thus: NCI Yeast Anticancer Drug Screen. Data for the cln2 rad14 strain (AID 165).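 Further: 0% = growth equal to vehicle treated cultures.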 Particulars: S. cerevisiae cln2 rad14 strain, at 50.0 µM, stronger effect = higher value. Summed up: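 Yeast carrying cln2 and rad14 alterations (cell cycle control and DNA damage repair) were exposed to compounds. Growth inhibition was measured against vehicle-treated controls.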
Assay [5] can be described thus: NCI Yeast Anticancer Drug Screen. Data for the bub3 strain (AID 167). The settings on record: S. cerevisiae bub3 mutant strain, at 50.0 µM, stronger effect = higher value. In outline: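 In this screen, a yeast mutant lacking normal mitotic checkpoint function is challenged with compound. Relative growth versus vehicle gives the inhibition value.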
A short description of assay [6]: NCI Yeast Anticancer Drug Screen. Data for the mlh1 rad18 strain (AID 175). The settings on record: S. cerevisiae mlh1 rad18 strain growth inhibition; at 50.0 µM; stronger effect = higher value. Summed up: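 Growth inhibition of the yeast strain was measured after compound exposure and expressed relative to vehicle-treated controls. The strain carries defined defects in DNA damage repair.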

SMILES strings stand for the structures. About 79,000 compounds went through this panel and 15% of them were active in at least one assay; those are over-represented in the sample as a whole. Unmarked numbers belong to inactive results. Activity calls are given as the source filed them. No stated cut-off is given here; in the data, active means growth inhibition above about 70%; inactive means the rest. Where a SMILES comes first, the peptide text is derived from it. [ ]: non-standard residue; d: D form. The star is where a group is joined. ξ: configuration not given here. ξD = NC(CC(=O)O)C(=O)O; Boc = CC(C)(C)OC(=O)*; Aib = CC(C)(N)C(=O)O; OtBu = CC(C)(C)O*

With `N#CCCN(C(=O)COc1ccc(Cl)cc1Cl)C1CCCCC1`, the growth inhibition was 85% (active) in assay [1]; 87.7% (active) in assay [2]; 73% (active) in assay [3]; 87.2% (active) in assay [4]; 89.3% (active) in assay [5]; 95% (active) in assay [6].

With `Cc1ccc(C)n1-n1c(-c2ccccc2)n[nH]c1=O`, the growth inhibition in assay [1] was -19.8%; in assay [2], -20.9%; in assay [3] it was -2.7%; in assay [4] it was -3.4%; in assay [5], -27.7%; in assay [6] it was -12.3%.

Turning to `COC(=O)C(C)(C)NC(=O)C(C)(C)NC(=O)C(CC(=O)OC(C)(C)C)NC(=O)OC(C)(C)C` (stereo unspecified) (Boc-[ξD](OtBu)-[Aib]-[Aib]-OMe), the growth inhibition in assay [1] was -29.3%; in assay [2] it was -16.1%; in assay [3], -21.1%; in assay [4] it was -7.4%; in assay [5] it was -18.4%; in assay [6], -28.7%.

For `CC1(C(=O)O)CCCC1C(=O)O` (stereo unspecified), the growth inhibition in assay [1] is 12.5%; in assay [2], 6.8%; in assay [3], 1.75%; in assay [4] it was -8.05%; in assay [5], -1.25%; in assay [6], 12.1%.

`O=C(N(Cc1ccccc1)c1ccccc1)C(Cl)(Cl)Cl`: the growth inhibition in assay [1] was 65.4%; in assay [2], 76.8% (active); in assay [3], 78% (active); in assay [4], 30.1%; in assay [5] it was 67%; in assay [6], 78% (active).

`CC(C)=NNC=N/C(C#N)=C(\N)C#N`: the growth inhibition was -14.3% in assay [1]; -0.55% in assay [2]; -17.5% in assay [3]; 18% in assay [4]; -9.6% in assay [5]; -24.7% in assay [6].

As for `Cc1ccc(C)o1`, the growth inhibition in assay [1] was -5.3%; in assay [2], 5.5%; in assay [3], -8.65%; in assay [4], -12.2%; in assay [5], -1.1%; in assay [6], 2.6%.

`O=C(N/N=C\c1cc(=O)[nH]c(=O)[nH]1)c1ccccc1`: the growth inhibition was -18.1% in assay [1]; -2.95% in assay [2]; -11.5% in assay [3]; -6.75% in assay [4]; -14.2% in assay [5]; 2.9% in assay [6].

For `CC(=O)OC1C=CCC2C(=O)C3=C(C(=O)c4ccccc4C3=O)C(=O)C12` (stereo unspecified), the growth inhibition in assay [1] was 72.6% (active); in assay [2], 21.3%; in assay [3] it was 28%; in assay [4], 36.6%; in assay [5] it was 65%; in assay [6], 33.2%.

Consider `CSc1nc2c(nc(N)n2C2OC(CO)C(O)C(O)C2O)c(=O)[nH]1` (stereo unspecified), for which the growth inhibition in assay [1] was -13.7%; in assay [2], 8.45%; in assay [3], -1.85%; in assay [4], -1.2%; in assay [5], -6.2%; in assay [6] it was -8.9%.

`CCOC(=O)c1c(/C=N\Nc2ccccc2)nc2ccccc2c1-c1ccccc1`: the growth inhibition in assay [1] was 11.7%; in assay [2], 0.6%; in assay [3], -2.9%; in assay [4], -6.5%; in assay [5], -30.8%; in assay [6] it was -7.4%.

With `CC(=O)C1(SCCO)CCC2C3CCC4=CC(=O)CCC4(C)C3CCC21C` (stereo unspecified), the growth inhibition is 91.8% (active) in assay [1]; 69.8% in assay [2]; 97% (active) in assay [3]; -3.35% in assay [4]; 41.1% in assay [5]; 77.2% (active) in assay [6].

Consider `N#Cc1c(C#N)c(-c2ccccc2)n(-c2ccccc2)c1N`, for which the growth inhibition in assay [1] was 10.7%; in assay [2], 12%; in assay [3], -29.7%; in assay [4] it was -12.8%; in assay [5] it was -11.2%; in assay [6] it was -22.1%.

For the molecule `C=C(C)[C@@H]1CC=C(CO)CC1`, the growth inhibition was 15.7% in assay [1]; -1.95% in assay [2]; 0.45% in assay [3]; 22.1% in assay [4]; 28.3% in assay [5]; 8.4% in assay [6].

For the molecule `NC(=O)C(=Cn1c(=S)[nH]c2ccccc21)C(N)=O`, the growth inhibition in assay [1] was -51.9%; in assay [2], -23.2%; in assay [3], -19.1%; in assay [4] it was -0.5%; in assay [5] it was -1.8%; in assay [6], -28.2%.

Consider `O=C(NC(Cc1ccc(O)cc1)C(=O)O)C(=O)c1c[nH]c2ccc([N+](=O)[O-])cc12` (stereo unspecified), for which the growth inhibition in assay [1] is 3.45%; in assay [2], 1.45%; in assay [3], -23.1%; in assay [4] it was 0.45%; in assay [5], 2.8%; in assay [6] it was 26.9%.

With `CN1CCCN(C)CCCN(C)CCCN(C)CCC1`, the growth inhibition in assay [1] was -19.8%; in assay [2], -2.45%; in assay [3], 7.6%; in assay [4] it was -4.65%; in assay [5] it was -24.6%; in assay [6], 11.8%.

As for `O=C1N(Cc2ccccc2)[C@H]2CS(=O)(=O)C[C@@H]2N1Cc1ccccc1`, the growth inhibition in assay [1] is 0.9%; in assay [2], 4.1%; in assay [3], 8.75%; in assay [4], -10%; in assay [5] it was 0.85%; in assay [6] it was 12.7%.

`NC(=S)NNC(N)=S`: the growth inhibition in assay [1] was 2.2%; in assay [2] it was -12.9%; in assay [3], -7.3%; in assay [4], 17.4%; in assay [5], -3.2%; in assay [6] it was 24.5%.

On to `c1ccc(-c2ccc(-c3cc4ccccc4c4ccccc34)cc2)cc1`, for which the growth inhibition in assay [1] is -13.8%; in assay [2], -15%; in assay [3], -17.2%; in assay [4] it was -5.8%; in assay [5], -10.3%; in assay [6], -9.2%.

In the case of `CCCC1OCCO1`, the growth inhibition in assay [1] is -15.3%; in assay [2], -0.95%; in assay [3], -6.85%; in assay [4], -4.5%; in assay [5], 5.15%; in assay [6] it was -3.9%.
